# Inconclusive results are not listed. Unmarked numbers belong to inactive results. Activity calls are given as the source filed them. Calls follow the shape of the dose curve; as a rule, active = well fitted cell-killing curve with a large enough effect; inconclusive = small, poorly fitted or top-dose-only effect, or effect the other way; inactive = flat fitted curve, though single readings scatter.
# System: CAOV3
# Test: Primary qHTS to identify gynecologic anti-cancer compounds using libraries of approved drugs and bioactive compounds (AID 1345084); also: nearly all actives have a fitted effect of over 55% in size
# Details: Gynecologic cancer cell panel viability, ATPlite luminescence, 48 h; series mostly up to 57.5 µM; activity change, negative = cytotoxicity: at the top concentration
# Summary of the method: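 Cell viability after 48 h drug treatment, ATPlite luminescence readout; five doses.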
# % is scaled to controls: 0 for no effect and ±100 for the full control effect.
Compound,"activity change, negative = cytotoxicity",Potency
CC1(C)CC[C@]2(C(=O)O[C@@H]3O[C@H](CO)[C@@H](O)[C@H](O)[C@H]3O)CC[C@]3(C)C(=CCC4[C@@]5(C)C[C@@H](O)[C@H](O)C(CO)(CO)C5CC[C@]43C)C2[C@@H]1O (some centres undefined),-3.18% [at 25.3 µM],–
CO[C@@]12CC3[C@@H]([C@@H](O)[C@@H](OC(C)=O)C4[C@](C)(COC(C)=O)CCC[C@]34C)[C@@H](C)C1=CC(=O)O2 (some centres undefined),-2.3% [at 25.3 µM],–
C[C@]12C=CC(=O)C=C1CC[C@@H]1[C@@H]2[C@@H](O)C[C@@]2(C)[C@H]1CC[C@]2(O)C(=O)COC(=O)CCC(=O)O,-6.43%,–
CC1CCC2C(C)(C)C(O)CCC2(C)C12Cc1c(O)cc3c(c1O2)C(N)=NC3 (centres undefined),-4.25% [at 38.5 µM],–
CC12CC34C=CC(=O)C(C)(CCC(=O)O)C3C(CC1C4)O2 (centres undefined),19.4%,–
O=C(O)C[C@H]1CCC(=O)[C@@H]1C/C=C\CCOC1OC(CO)C(O)C(O)C1O (some centres undefined),22.4% [at 38.5 µM],–
COc1cc(/C=C/CO)ccc1O[C@@H]1O[C@H](CO)[C@@H](O)[C@H](O)[C@H]1O,21.5% [at 38.5 µM],–
COc1ccc([C@H]2Cc3cccc(O)c3C(=O)O2)cc1,-17.6%,–
CC(=O)OC(C)OC(=O)C(C)c1ccc(-c2ccccc2)c(F)c1 (centres undefined),5.8%,–
CC1OC(O[C@H]2[C@@H](O)C[C@@]3(C)C([C@H](O)C[C@]4(C)C3CC=C3C5CC(C)(C)CC[C@]5(C(=O)OC5OC(CO)C(O)C(O)C5OC5OCC(OC6OCC(OC7OCC(O)C(O)C7O)C(O)C6O)C(OC6OCC(O)(CO)C6O)C5O)CC[C@]34C)[C@]2(C)CO)C(O)C(O)C1O (some centres undefined),-2.76% [at 6.55 µM],–
C/C=C/C1=CC2=CC(=O)C(C)(O)C(OC(=O)c3c(C)cc(O)cc3O)C2CO1 (centres undefined),9.62% [at 38.5 µM],–
OC[C@H]1O[C@@H](Oc2cc(O)cc(/C=C/c3ccc(O)cc3)c2)[C@H](O)[C@@H](O)[C@@H]1O,-12.6%,–
c1ccc(C(OC2CCN(CCCc3nn[nH]n3)CC2)c2ccccc2)cc1,11.9%,–
N[C@H]1C[C@H]1c1ccc(-c2cccc(O)c2)cc1,–,inactive
NCCOCCOCCNC(=O)Cc1ccc(Nc2nc(NCc3ccc(F)cc3)nc(NCC3CCCCC3)n2)cc1,15.2%,–
COc1cc(-c2cccc(O)c2)cc2c1OCO2,6%,–
CCC[C@@H]1C[C@@H](C(=O)N[C@@H]([C@H]2O[C@H](SC)[C@H](OP(=O)(O)O)[C@@H](O)[C@H]2O)[C@H](C)Cl)N(C)C1,9.2% [at 25.3 µM],–
CCCC(N[C@@H](C)C(=O)N1[C@H](C(=O)O)C[C@@H]2CCCC[C@@H]21)C(=O)OCC (some centres undefined),5.77%,–
C=CC(C)(C)C12CC3C(=O)NC(Cc4cnc[nH]4)C(=O)N3C1Nc1ccccc12 (centres undefined),5.24% [at 38.5 µM],–
CC1OC(OC2C(C)OC(OC3C(OC(=O)/C=C/c4ccc(O)cc4)C(CO)OC(OC4(COC(=O)/C=C/c5ccc(O)cc5)OC(CO)C(O)C4O)C3OC3OCC(O)(CO)C3O)C(O)C2O)C(O)C(O)C1O (centres undefined),-2.97% [at 11.6 µM],–

Compound,"activity change, negative = cytotoxicity",Potency
CC1CCC2(C(=O)OC3OC(COC4OC(CO)C(O)C(O)C4O)C(O)C(O)C3O)CCC3(C)C(=CCC4C5(C)CCC(O)C(C)(C(=O)O)C5CCC43C)C2C1(C)O (centres undefined),16.9% [at 11.6 µM],–
CN1Cc2c(N)cccc2C(c2ccccc2)C1 (centres undefined),-5.03%,–
CC(C)=CC/C=C(/C)[C@H]1CC[C@]2(C)[C@@H]1[C@H](O)CC1[C@@]3(C)CC[C@H](O)C(C)(C)[C@@H]3[C@@H](O[C@@H]3O[C@H](CO)[C@@H](O)[C@H](O)[C@H]3O[C@@H]3O[C@@H](C)[C@H](O)[C@@H](O)[C@H]3O)C[C@]12C (some centres undefined),-8.14% [at 25.3 µM],–
COc1cc(C2c3cc(O)c(OC)cc3CC(CO)C2CO)ccc1O (centres undefined),26% [at 38.5 µM],–
CC/C=C\C[C@H]1C(=O)C=C[C@@H]1CCCCCCCC(=O)O,13.5%,–
CC1=CCC2C(C)(CO)CCCC2(CO)C1CO (centres undefined),6.28%,–
C[C@@H]1O[C@@H](O[C@@H]2[C@@H](O)[C@@H](O)[C@H](O[C@@H]3[C@@H](O)[C@@H](O[C@]4(CO)O[C@H](CO)[C@@H](O)[C@@H]4OC(=O)/C=C/c4ccc(O)cc4)O[C@H](CO)[C@H]3OC(=O)/C=C/c3ccc(O)cc3)O[C@H]2C)[C@H](O)[C@H](O)[C@H]1O,16.9% [at 11.6 µM],–
CC(=O)OCC(=O)O[C@@H]1[C@H]2[C@@H](OC(=O)c3ccccc3)[C@@H](C)C[C@]2(O)[C@H](OC(C)=O)C2(C)[C@H]3CC(C)(C)C(=O)[C@@H]3CC1(OC(C)=O)[C@@H]2OC(C)=O (some centres undefined),7.66% [at 25.3 µM],–
O=S(=O)(NC1CCNCC1)c1cc(S(=O)(=O)c2ccccc2)ccc1C(F)(F)F,30.5%,–
COCC(=O)N1CCc2cc(-c3csc(NC(=O)c4cc(OC)cc(OC)c4)n3)ccc21,19.1%,–
CC1(C)OC(=O)C(OCC2CC2)=C1c1ccc(S(C)(=O)=O)cc1,3.6%,–
C[C@]12CCC[C@](C)(C(=O)O)C1CCC13C=C(CO)C(CCC12)C3 (some centres undefined),6.6% [at 38.5 µM],–
Cc1coc2c1CC1OC1(C)CCC1OC1(C)C2 (centres undefined),1.82%,–
C/C=C1\[C@H](O[C@@H]2O[C@H](CO)[C@@H](O)[C@H](O)[C@H]2O)OC=C(C(=O)OC)[C@H]1CC(=O)OC,-3.22% [at 25.3 µM],–
C=CCc1ccc(O[C@@H]2O[C@H](CO[C@@H]3O[C@H](CO)[C@@H](O)[C@H](O)[C@H]3O)[C@@H](O)[C@H](O)[C@H]2O)c(O)c1,-0.81% [at 25.3 µM],–
C=C1CCC2C(C)(C(=O)O)CC(O)CC2(C)C1CC/C(C)=C/C(=O)O (centres undefined),0.662% [at 38.5 µM],–
O=C(NC[C@H](O)CN1CCc2ccccc2C1)c1cc(NC2COC2)ncn1,-5.52%,–
Nc1ncnc2c1ncn2[C@H]1CCCO1,18.6%,–
CC1(C)CCCC2(C)C3=C(C(=O)OC3O)C(O)CC12 (centres undefined),0.626%,–
